The list is not random: actives were taken first. Their share in the collection is about 5.7%.
HT1080-NT tox = qHTS for induction of synthetic lethality in tumor cells producing 2HG: qHTS for the HT-1080-NT fibrosarcoma cell line. HT-1080-NT fibrosarcoma viability, CellTiter-Glo ATP luminescence, 48 h. 360,000 compounds, 1.6% hits. Potency, µM (series often up to 46.1 µM), inactives show at the top dose activity, negative = less viability, hits mostly cytotoxic. AID 686970, 2013;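 further: NT is the 2HG producing partner of a matched IDH1 knockdown line; 0% = DMSO-treated cells and -100% = media-only wells without cells; nearly all actives have a fitted effect of over 55% in size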
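750 cells/well, RPMI + 5% FBS; 2 h settle, compound pin-transfer, 48 h at 37 degrees C. CellTiter-Glo 10 min RT, luminescence. Normalized to DMSO and media-only wells.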
HT1080 IDH1KD tx = qHTS for induction of synthetic lethality in tumor cells producing 2HG: qHTS for the HT-1080-IDH1KD cell line | 360,000 compounds, 2% hits | HT-1080 IDH1 knockdown viability, ATP luminescence, 48 h | Potency, µM (top dose mostly 46.1 µM), for the others: at the top dose activity, negative = toxicity, hits mostly cytotoxic;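 further: 0% = DMSO wells and -100% = cell-free medium wells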
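Assay cells: HT-1080 with IDH1 knockdown, 750 per well, RPMI/5% FBS. Exposure: 48 h at 37 °C following 2 h pre-incubation. Read: CellTiter-Glo luminescence; fitted concentration-response, curve class assigned.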
KB-V1 cytotox = qHTS assay for MDR1-selective chemotherapeutics: Primary screen using the drug-selected MDR subline cells KB-V1 | Potency, µM (titrated, usually from 46.1 µM), most hits filed as cytotoxic | KB-V1 MDR cells viability, CellTiter-Glo, 72 h | 400,000 compounds, 3.4% hits; further: nearly all actives have a fitted effect of over 60% in size
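Cytotoxicity toward P-gp-expressing KB-V1 cells was determined as loss of CellTiter-Glo luminescence after 72 h at 37 degrees C. Compounds were tested in quantitative HTS format across a concentration range, with curves fitted to normalized data.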
KB-3-1 cytotox = qHTS assay for MDR1-selective chemotherapeutics: Primary screen using the parental adenocarcinoma cell KB-3-1. KB-3-1 viability, CellTiter-Glo ATP luminescence, 72 h. Potency, µM (top dose mostly 46.1 µM), actives largely listed as cytotoxic. 400,000 compounds, 1.4% hits; further: nearly all actives have a fitted effect of over 60% in size
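KB-3-1 cells, DMEM (no phenol red) + 10% FBS; compound by pin transfer, 72 h, 37 °C. Readout: CellTiter-Glo luminescence after 10 min. Data normalized, curve-fitted.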
* marks the source's active call; other numbers are inactive results; i = inactive; ? = inconclusive; nt = not tested or not shown; ! = a repeat was not active; [ ] = remark or other dose. The call rests on the fitted dose curve; in most records, active means well fitted curve in the direction sought with a large enough effect; inconclusive means small, poorly fitted or top-dose-only effect, or another doubt; inactive means no such curve, though single readings can be large; an effect the other way counts as inactive or inconclusive. Unless noted, on the % scale 0 is the no-effect control and ±100 the full control effect; potency means the concentration at half of the fitted maximal effect.

SMILES | HT1080-NT tox | HT1080 IDH1KD tx | KB-V1 cytotox | KB-3-1 cytotox
C=Cc1ccc(Cn2c(C(=O)O)c(CNCc3ccc(F)cc3)c3ccc(C)cc32)cc1 | nt | nt | i | 7.31µM*
O=C(Nc1ccc(Cl)c(S(=O)(=O)N2CCCCC2)c1)c1cnccn1 | -0.3% | -13.8% | i | i
CCCNC(=O)c1cnc2c(-c3ccc(OCC)c(OCC)c3)c(C)nn2c1-c1ccccc1 | nt | nt | i | i
CCCCn1c(NC(=S)Nc2ccccc2)nc2ccccc21 | 18.4µM* | ? | ? | ?
Cc1ccc(Cn2c(CN3CCC(C(=O)NCCc4ccccc4)CC3)cc3ccccc32)cc1 | nt | nt | i | i
Cc1ccccc1C1=NC(C(F)(F)F)(C(F)(F)F)c2c(n(C)c(=O)n(C)c2=O)N1 | 2.4% | -2.2% | 16.4µM* | ?
Cc1ccc(S(=O)(=O)N(C)c2ccc(OCC(=O)Nc3nc4c(ccc5ccccc54)s3)cc2)cc1 | 13.7% | 15.3% | 4.11µM* | i
CC(=O)c1ccc(Nc2cc(C)nc3c(C)cc(C)cc23)cc1 | 9.2µM* | 8.2µM* | ? | ?
Cc1ccc(C(=O)Nc2nnc(SCC(=O)N3CCCc4ccccc43)s2)cc1 | 0.3% | -6.1% | 23.1µM* | i
O=C(Nc1cccc(-c2cn3c(n2)SCC3)c1)c1ccc(Br)o1 | -0.5% | 10.0% | i | i
Cc1ccc(S(=O)(=O)Nc2cccc(-c3cn4ccsc4n3)c2)cc1 | ? | ? | 23.1µM* | ?
O=C1N=C(N2CCCCC2)S/C1=C\c1ccccc1F | 2.3% | -3.1% | i | i
COc1cc(Nc2ncnc3onc(-c4ccc(Cl)cc4)c23)cc(OC)c1 | nt | nt | i | i
CCOC(=O)N1CCC(n2c(SCC(=O)N3CCCC3)nc3ccccc3c2=O)CC1 | -0.8% | -8.6% | i | i
COc1ccc(C#Cc2c[nH]c(=O)c3cncnc23)cc1OC | -13.4% | -5.1% | nt | nt
OCC1OC(n2cnc3c(SCc4ccccc4)ncnc32)C(O)C1O (configuration not stated) | 7.31µM* | 23.1µM* | ? | i
CCc1ccc(-n2nc(C)c3c(C)cc(=O)n(Cc4nc(-c5ccccc5)oc4C)c32)cc1 | nt | nt | i | i
COc1cc(C(=O)NC(C(=O)Nc2cccc(C(C)=O)c2)C(C)C)cc(OC)c1OC (configuration not stated) | -1.8% | 0.0% | i | i
COc1ccc([C@H]2C[C@@H](n3cc(-c4ccc(F)cc4)nn3)[C@H](O)CN2CC2CCCCC2)cc1 | 3.3% | 2.0% | 20.6µM* | ?
CSc1ccc(C(=O)C2CCCN(C(=O)CCc3c(C)nn(C)c3C)C2)cc1 (configuration not stated) | 13µM* | ? | nt | nt
CCOC(=O)C1CCN(C(=O)c2ccccc2)C(CC)C1=O (configuration not stated) | -0.3% | -1.5% | 20.6µM* | i
O=C(NC(=S)Nc1cc(-c2nc3ccccc3[nH]2)ccc1Cl)c1ccc2c(c1)OCO2 | -17.2% | ? | 7.31µM* | 18.4µM*
CC1CCN(CCOCCOc2ccc(Cl)cc2Br)CC1 | ? | ? | ? | i
CCOC(=O)CCCCC(=O)c1[nH]c(=O)[nH]c1CSc1nnc2c3ccccc3n(C(C)C)c2n1 | -20.1% | -19.2% | 14.6µM* | i
CSc1ncc2[nH]c(C(O)c3ccccc3)nc2n1 (configuration not stated) | ? | -7.0% | 8.2µM* | 3.26µM*
SMILES | HT1080-NT tox | HT1080 IDH1KD tx | KB-V1 cytotox | KB-3-1 cytotox
CCN(C(=O)C1CCN(S(=O)(=O)c2cc(Br)cc3c2N(C(C)=O)CC3)CC1)c1cccc(C)c1 | nt | nt | i | i
CCc1cc(OCCCCNCc2ccccc2)ccc1Cl | 23.1µM* | ? | ? | ?
COc1cc(C2C3=C(COC3=O)Oc3cc4c(cc32)OCO4)cc(OC)c1O (configuration not stated) | 0.461µM* | ? | ? | ?
CCOCCCn1c(SCC(=O)/C(C#N)=C(\C)N)nc2ccccc2c1=O | 1.9% | 2.5% | 8.2µM* | i
O=C(c1ccccc1)C(CCc1ccccn1)CCc1ccccn1 | -2.2% | -2.6% | i | i
Cc1ccc2nc3ccc(N4CCCC4)nn3c(=O)c2c1 | 20.4% | 11.4% | ? | i
CCn1nc(NC(=O)c2ccncc2)c2cc3ccc(C)cc3nc21 | -26.7% | ? | 9.2µM* | i
O=C(COC(=O)c1cc([N+](=O)[O-])ccc1N1CCOCC1)c1ccc(F)cc1 | -2.3% | -12.6% | i | i
Cc1nc([N+](=O)[O-])cn1CC(O)c1ccc2c(c1)OCO2 (configuration not stated) | nt | nt | i | i
C=CCn1c(Cc2cccs2)nnc1SCC(=O)Nc1ccc(OC)c(OC)c1 | 14.5% | -0.6% | 23.1µM* | i
CCn1ccc2cc(S(=O)(=O)N3CCC(C(=O)NCc4ccc(OC)cc4)CC3)ccc21 | nt | nt | i | i
O=S(=O)(Nc1ccccc1N1CCCCC1)c1ccc(Cl)s1 | -11.1% | -1.5% | i | 13µM*
C=CCn1c(-c2cccn(Cc3ccc(Cl)cc3Cl)c2=O)n[nH]c1=S | ? | ? | 14.6µM* | ?
Cc1cc(C)cc(C(=O)N2CC(=O)Nc3ccc(Br)cc3C2c2ccccc2)c1 (configuration not stated) | nt | nt | 14.6µM* | ?
CCOC(=O)c1cnc(-n2cc(C)cn2)nc1Nc1ccccc1OC | -3.7% | 27.9% | 1.84µM* | ?
CCOC(=O)c1c(C)c(C(=O)NCc2ccccn2)c(C)n1CC | -14.0% | -0.9% | 16.4µM* | i
Cc1ccc2c(c1)c1c(n2CC(O)Cn2nc(C)c(Br)c2C)CCCC1 (configuration not stated) | ? | ? | 20.6µM* | ?
CCN(C1CCCCC1)S(=O)(=O)c1ccc(S(=O)(=O)NCc2ccncc2)cc1 | ? | ? | 7.31µM* | i
Cc1cccc(C)c1NC(=O)C(c1cccc2ccccc12)n1c(=O)c(-c2cc3ccccc3[nH]2)nc2ccccc21 (configuration not stated) | -10.1% | -8.0% | i | i
O=C(Nc1ccccc1N1CCCCC1)c1ccc(-c2ccc(Cl)cc2)o1 | 2.06µM* | 2.06µM* | 20.6µM* | 8.2µM*
Cc1ccc(CN(c2ccc(C(=O)NCc3cccnc3)cc2)S(C)(=O)=O)cc1 | 0.3% | -8.0% | i | i
COc1cccc(NC(C(=O)Nc2cccc(C(C)=O)c2)c2ccccc2)c1 (configuration not stated) | 1.0% | -14.9% | ? | i
COc1ccc(NC(=O)C2CCN(c3cc(C)nc4c(-c5ccc(Cl)cc5)c(C)nn34)CC2)cc1 | nt | nt | i | i
COc1ccc(-c2csc(=Nc3ccccc3)n2CCO)cc1 | -22.2% | -23.0% | 7.31µM* | 11.6µM*
COc1ccc(C2(CNC(=O)C(=O)Nc3ccc(C)c(Cl)c3)CCCC2)cc1OC | nt | nt | i | i
O=C(CN1c2cccc3cccc(c23)S1(=O)=O)NCCc1ccc(F)cc1 | 0.5% | -1.7% | i | i
CC1CCN(CCCOc2ccc(Cl)cc2Br)CC1 | ? | 23.1µM* | i | i

Bioassay records: PubChem BioAssay, National Center for Advancing Translational Sciences (NCATS)
